High-throughput results deposited in PubChem by National Center for Advancing Translational Sciences (NCATS).
Vaccinia mCherry: vaccinia inhibition (mCherry reporter); Potency, µM (series often up to 36.5 µM), for inactives: at the top dose activity change, negative = inhibition, usual class: inhibitors; Vaccinia virus mCherry reporter infection, fluorescence; 310,000 tested, 0.63% active; AID 720579; calls by dose curve; tested in A549 cells; note: potency is the fitted concentration of half-maximal effect; nearly all actives have a fitted effect of over 35% in size
Lassa entry inh: inhibitors of Lassa virus binding or cell entry | Lassa virus pseudotype entry inhibition, cell reporter | Potency, µM (top dose mostly 37.9 µM), without a hit: at the highest dose activity change, negative = inhibition, usual class: inhibitors | 300,000 tested, 1.2% active | AID 540256; calls by dose curve; tested in HEK293 cells; note: potency is the fitted concentration of half-maximal effect; nearly all actives have a fitted effect of over 50% in size
HCV inhibitor: inhibitors of hepatitis C virus infection; Huh7.5.1 HCVcc-Cre infection, luciferase reporter, 44 h; Potency, µM (series often up to 41.8 µM), for the others: at the highest dose activity change, negative = inhibition, most hits filed as inhibitors; 340,000 tested, 3.4% active; active = well fitted inhibition curve with a large enough effect; inconclusive = small, poorly fitted or top-dose-only effect, or another doubt; inactive = no such curve, though single readings can be large or run the other way; note: potency is the fitted concentration of half-maximal effect
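Compounds are dispensed onto cells plated 4 h earlier at 1,000 per well, with HCVcc-Cre virus (about 0.5 moi) added next. Following 44 h of culture, luminescent signal is measured for 15 sec after 15 min with substrate at room temperature.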
MARV entry inh: blocks Marburg virus binding to or entry into cells | Marburg virus pseudotyped entry inhibition, cell reporter | Potency, µM (doses to about 37.8 µM), inactives show top-dose activity change, negative = inhibition, actives largely listed as inhibitors | 300,000 tested, 1.8% active | AID 540276; calls by dose curve; tested in HEK293 cells; note: potency is the fitted concentration of half-maximal effect
HCMV inh: blocks human cytomegalovirus replication; HFF cells, HCMV-luciferase reporter, 72 h; active compounds read low; activity change, negative = inhibition, % at 57.5 µM; 410,000 tested, 4.5% active; in the data active = activity change below about -60%; inconclusive = no clear call, values can overlap the other calls; inactive = above about -39%
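After 16 h attachment at 37C, HFF cells received test compound and HCMV-luciferase (1 PFU/cell); reporter luminescence read 72 h later, data normalized against buffer-only and known inhibitor Salinomycin.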
Vaccinia Venus: inhibitors of vaccinia virus (Venus reporter). 330,000 tested, 0.46% active. Vaccinia virus Venus reporter expression, fluorescence. AID 720580. Potency, µM (top dose mostly 36.5 µM), without a hit: at the top dose activity change, negative = inhibition, most hits filed as inhibitors; calls by dose curve; tested in A549 cells; note: potency is the fitted concentration of half-maximal effect; nearly all actives have a fitted effect of over 30% in size
* marks the source's active call; other numbers are inactive results; i = inactive; ? = inconclusive; nt = no result shown; [ ] = dose if it differs, or a comment. The list is not random: actives were taken first. Their share in the collection is about 7.8%. % is set by controls: 0 for no effect and ±100 for the full control effect.

SMILES	Vaccinia mCherry	Lassa entry inh	HCV inhibitor	MARV entry inh	HCMV inh	Vaccinia Venus
O=C(O)C(S)[C@@H](S)C(=O)O (some centres undefined)	-9%	nt	nt	nt	nt	-3%
COc1ccc(NCc2cc3cc4c(cc3n(CC(=O)Nc3ccc(C)cc3)c2=O)OCO4)cc1	-10%	-26%[46.1 µM]	nt	nt	-2	-9%
FC(F)(F)c1ccccc1CN1CCN(Cc2ccccc2)CC1	i	-20%	27%	?	16	-15%
Cc1ccccc1-c1noc(-c2nnn(-c3ccccc3C)c2N)n1	-2%[7.34 µM]	?	nt	nt	6	-1%[7.34 µM]
COC(=O)C1CC23C=CCN4CCC5(c6ccccc6NC15C2C)C43 (centres undefined)	13µM*	?	-4%	?	-84*	?
Oc1cccc(-c2nc3ncccn3c2Nc2cccc(C(F)(F)F)c2)c1	?	-16%[46.1 µM]	nt	10%[46.1 µM]	5	-25%
COC(=O)c1ccccc1NC(=O)CN1CCc2ccccc2C1	-15%	-21%	-18%	-14%	7	-11%
O=C(CNC(=O)c1cccc(Br)c1)N/N=C/c1cn[nH]c1-c1ccccc1	i	?	2%	?	-30	-21%
COc1ccc(OC)c(CN2CCCC(n3cc(C(=O)N4CCCCC4)nn3)C2)c1 (centres undefined)	-10%	nt	nt	nt	nt	-15%
COc1cccc(-c2nnc3sc(C4CCCCC4)nn23)c1	nt	-7%	-28%	15%	-84*	nt
COc1ccc(N2CC(O)=C(c3nc(-c4ccc(Br)cc4)cs3)C2=N)cc1	-15%	nt	11%	nt	-67*	-14%
COc1ccncc1-c1csc(C(O)c2ccccc2)n1 (centres undefined)	-27%	nt	nt	nt	-69*	-18%
Cc1ccc(S(=O)(=O)N2CCC([C@@H](C#N)c3ccccc3)CC2)cc1	nt	nt	nt	nt	-17	nt
O=C(CSc1nc2ccccc2n1Cc1ccccc1Cl)NCc1ccccc1	-1%	?	nt	nt	-35	-8%
COC(=O)c1c(C(=O)OC)n(CCCN)c2ccc(C)cc12	-27%	?	?	8.2µM*	-10	-16%
COC(=O)CCC(=O)OC1(C)C(=O)C=C2C=C(C3CC3)N(Cc3ccc(OC)cc3)C=C2C1=O (centres undefined)	-5%	nt	3.5µM*	9%[14.2 µM]	4	3%
O=C(CSc1nc2ccccc2c(=O)n1Cc1ccco1)NCCN1C(=O)CSC1=O	-12%	-12%	10µM*	-2%[46.1 µM]	-32	0%
CCCCNS(=O)(=O)c1ccc(NC(=O)Cc2ccc(OC)cc2)cc1	-5%	-17%[46.1 µM]	?	?	-67*	-17%
O=C(/C=C/c1ccc(Br)cc1)NCc1cccs1	-7%	2.6µM*	7%	33%	-61*	-9%
COc1ccc2sc(-c3ccc(N(C)C)cc3)c(C#CCCO)c2c1	?	nt	1.4µM*	nt	36	?
COc1cc(OC)c(OC)cc1CN1CCOc2ccc(CN3CCN(C(C)=O)CC3)cc2C1	-15%	nt	nt	nt	nt	-10%
COc1ccc(N(CC(=O)N2CCN(c3cccc(OC)c3)CC2)S(=O)(=O)c2c(C)noc2C)cc1	-8%	?	nt	-17%[46.1 µM]	-26	-10%
Cc1cc(C)c(C#N)c(SCc2nnc(-c3ccccc3[N+](=O)[O-])o2)n1	-20%	?	?	?	-95*	-14%
COc1ccc(-c2c(C)nn(-c3ccccc3)c2N)cc1	-5%	?	2%	4%	64	-14%
CCN(CC)S(=O)(=O)c1ccc2c(c1)N(CC(=O)Nc1c(C)cccc1C)C(=O)C1CCCN21 (centres undefined)	-6%	0%[46.1 µM]	nt	-27%[46.1 µM]	30	-14%
SMILES	Vaccinia mCherry	Lassa entry inh	HCV inhibitor	MARV entry inh	HCMV inh	Vaccinia Venus
COc1ccc([C@H]2C[C@H](O)[C@@H](n3cc(COC(=O)c4ccccc4)nn3)CN2C(=O)C2CCCCC2)cc1	12%	nt	nt	?	-83*	-15%
O=C(CCS(=O)(=O)c1cccs1)Nc1ccc(C(=O)Nc2cccc(Cl)c2)cc1	-21%	8%[46.1 µM]	nt	?	23	-16%
CCCNC(=O)OC[C@H]1O[C@H](CCON=C2C[C@@H](O)[C@@H](O)[C@@H]3[C@H]4C(=O)N(CC)C(=O)[C@@H]4CC[C@H]23)C=C[C@H]1Oc1ccc(OC)cc1	nt	nt	nt	0%[14.2 µM]	nt	nt
CCC1(C2CCN(Cc3cccc(Cl)c3)CC2)NC(=O)N(CC2COc3ccccc3O2)C1=O (centres undefined)	-21%	nt	nt	nt	nt	-17%
COc1ccc(-c2ccc(NS(=O)(=O)c3ccccc3Cl)cc2)nn1	-9%	?	nt	nt	-26	-8%
Cc1ccccc1NC(=O)c1cc(C(=O)c2cc(Cl)ccc2O)cn(-c2ccccc2C)c1=O	?	?	13µM*	?	-65*	?
CN(C)/C=N/C(=S)Nc1ccc(Cl)cc1Cl	-25%	?	14µM*	-13%[46.1 µM]	-9	-9%
COC(=O)C1CCCCN1Cc1ccc2c(c1)CN(C(=O)c1csc(-c3cccs3)n1)CCO2 (centres undefined)	-12%	nt	nt	nt	nt	0%
CN(C)CCNC(=O)CCCN1C(=O)c2cccnc2Oc2ccc(Cl)cc21	-8%	29%[46.1 µM]	nt	nt	0	2%
CCCn1c(=N)n(CC(=O)c2ccc([N+](=O)[O-])cc2)c2ccccc21	-21%	-5%	13µM*	?	1	-16%
CCN(Cc1cccc(S(=O)(=O)O)c1)c1ccc(C(=C2C=CC(=[N+](CC)Cc3cccc(S(=O)(=O)O)c3)C=C2)c2ccc(O)cc2S(=O)(=O)O)cc1	10µM*	nt	nt	nt	nt	-20%
O=C(Nc1ccccc1)Nc1cccc(C(F)(F)F)c1	-10%	-15%	?	-6%[46.1 µM]	-34	-15%
CN(CCc1ccccc1)C(=O)c1ccc(NC(=O)Cc2ccc(NC(=O)C3CCCN(C(=O)C4CCC4)C3)cc2)cc1 (centres undefined)	10µM*	nt	?	-6%	-70*	?
Cc1ccc(CNc2ncnc3sc(C(=O)N4CCC(N5CCCC(O)C5)CC4)c(C)c23)o1 (centres undefined)	-15%	nt	nt	nt	nt	-8%
N#Cc1c(C(F)(F)F)cc(=O)n2c1[nH]c1ccccc12	10µM*	?	?	?	-96*	?
O=C(CSc1nc2ccccc2nc1Cc1ccc(Cl)cc1)Nc1ccc2c(c1)OCO2	-10%	15%[46.1 µM]	nt	nt	-21	0%
Cc1ccc(C)c(N2CCN(C(=O)CCS(=O)(=O)c3ccc4c(c3)NC(=O)CO4)CC2)c1	nt	nt	?	nt	-73*	nt
CCOC(=O)c1sc2nc(-c3cccnc3)ccc2c1N	?	6.3µM*	-4%	?	-5	?
Cn1cccc1/C=N/NC(=O)c1sc2ccccc2c1Cl	nt	-21%	-15%	16%	-102*	-24%
COc1ccc(N(CC(=O)N/N=C/c2ccc(OC3CSC3)cc2)S(=O)(=O)c2ccccc2)cc1	-22%	?	?	?	?	-19%
CCCCn1nc(NC(=O)c2cccc(Cl)c2)c2cc3cccc(C)c3nc21	i	27%[46.1 µM]	nt	0%[46.1 µM]	-37	-17%
CCCCCS(=O)(=O)c1oc(-c2cccs2)nc1S(=O)(=O)c1ccc(C)cc1	-27%	-10%[46.1 µM]	nt	-1%[46.1 µM]	-88*	-28%
COc1cc(F)c(S(=O)(=O)Nc2c(C)n(C)n(-c3ccccc3)c2=O)cc1OC	-5%	0%[46.1 µM]	nt	nt	8	-4%
C=CCNC(=S)/N=c1/ccccn1C	-7%	1%	17%	4%	-98*	-12%
CN(C)S(=O)(=O)c1cccc(N=C2NN=C(c3ccccc3)CS2)c1	?	?	35µM*	?	?	?
COc1ccc(NC(=O)C2=C(C)Nc3c(C(=O)Nc4ccc(C)cc4)cnn3C2c2cccc(Cl)c2)cc1 (centres undefined)	-2%	-16%[46.1 µM]	nt	nt	-2	-19%
COc1ccc(C(O)(CCc2ccccc2)CCN2CCCCC2)cc1 (centres undefined)	-11%	?	32µM*	?	-29	-14%
CCc1ccc(NC(=O)C2CCN(S(=O)(=O)c3c(C)noc3/C=C/c3ccco3)CC2)cc1	-7%	2%[46.1 µM]	nt	6%[46.1 µM]	?	-11%
